Source: PubChem BioAssay (EPA / NIEHS)
Results filed as inconclusive are left out. Calls of active or inactive are those of the source. Rule for the calls, unless noted: active = hit-call score of the fitted dose curve at least 0.9, where 1 is the maximum; inactive = score below 0.9.

Tests used:
[1] = molecular target: human Peroxisome Proliferator-activated Receptor delta (PPARd), PPARD (gene 5467) (UniProt Q03181); assay: ATG_PPARd_TRANS: Attagene TRANS-FACTORIAL HepG2 Assay for human Peroxisome Proliferator-activated Receptor delta (PPARd) (AID 2283002; active = hit-call score of the fitted dose curve at least 0.9, where 1 is the maximum)
In short: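 HepG2 cells transiently transfected with multiplexed GAL4-UAS reporter units and exogenous chimeric NR-Gal4 proteins; 24 h compound exposure. Reporter mRNA measured by RT-PCR, 6-FAM labelling, HpaI digestion and capillary electrophoresis; gain of signal versus DMSO.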

[2] = molecular target: Peroxisome proliferator-activated receptor gamma (Homo sapiens) (UniProt P37231); assay: ATG_PPARg_TRANS: Attagene TRANS-FACTORIAL HepG2 Assay for human Peroxisome Proliferator-activated Receptor-gamma (PPARg) (AID 2283007; active = hit-call score of the fitted dose curve at least 0.9, where 1 is the maximum)
In short: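 After 24 h of chemical exposure, transfected HepG2 cells carrying PPARγ-Gal4 chimera reporter constructs are lysed for RNA. Reporter transcripts are measured by RT-PCR and capillary electrophoresis with fluorescent labelling, and gain of signal is fitted versus DMSO.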

[3] = molecular target: Nuclear receptor subfamily 1 group I member 2 (Homo sapiens) (UniProt O75469); assay: ATG_PXR_TRANS: Attagene TRANS-FACTORIAL HepG2 Assay for human Pregnane X Receptor (PXR) (AID 2283008; active = hit-call score of the fitted dose curve at least 0.9, where 1 is the maximum)
In short: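 HepG2 cells transiently transfected with GAL4-UAS reporter units and PXR-Gal4 chimera, exposed 24 h. Reporter mRNA quantified by RT-PCR, fluorescent labelling, HpaI digestion and capillary electrophoresis; gain of signal vs DMSO.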

[4] = molecular target: Retinoic acid receptor RXR-alpha (Homo sapiens) (UniProt P19793); assay: ATG_RXRa_TRANS: Attagene TRANS-FACTORIAL HepG2 Assay for human Retinoid X Receptor alpha (RXRa) (AID 2283012; active = hit-call score of the fitted dose curve at least 0.9, where 1 is the maximum)
In short: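 HepG2 cells transiently transfected with GAL4-UAS reporter units and chimeric RXRa-Gal4 protein, treated 24 h. Reporter mRNA measured by RT-PCR, fluorescent labelling, HpaI digestion and capillary electrophoresis. Induction fitted against DMSO.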

[5] = molecular target: human Retinoid X Receptor beta (RXRb), RXRB (gene 6257) (UniProt P28702); assay: ATG_RXRb_TRANS: Attagene TRANS-FACTORIAL HepG2 Assay for human Retinoid X Receptor beta (RXRb) (AID 2283013; active = hit-call score of the fitted dose curve at least 0.9, where 1 is the maximum)
In short: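 HepG2 cells were transiently transfected with multiplexed GAL4-UAS reporters and a chimeric RXRb-Gal4 construct, then exposed for 24 h. Reporter mRNA was quantified by RT-PCR, FAM labeling, HpaI digestion and capillary electrophoresis; gain of signal was scored against DMSO.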

[6] = molecular target: human Thyroid Receptor alpha (THRa1), THRA (gene 7067) (UniProt P10827); assay: ATG_THRa1_TRANS: Attagene TRANS-FACTORIAL HepG2 Assay for human Thyroid Receptor alpha (THRa1) (AID 2283014; active = hit-call score of the fitted dose curve at least 0.9, where 1 is the maximum)
In short: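 Reporter transcript induction, read by capillary electrophoresis of 6-FAM-labelled RT-PCR products, reflects activity of a transfected THRa1-Gal4 fusion in HepG2 liver cells. Cells were dosed for 24 h; activity was fitted in the positive direction against DMSO.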

[7] = read-out: Intercellular Adhesion Molecule 1 (ICAM1), ICAM1 (gene 3383); assay: BSK_3C_ICAM1: BioMAP Diversity Plus: 3C Assay for Intercellular Adhesion Molecule 1 (ICAM1) Biomarker Activity (AID 2283003); conditions: primary human endothelial cells (HUVEC); actives raise or lower the signal
In short: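 HUVEC primary cells stimulated under 3C conditions; ICAM1 measured by ELISA 24 h after compound dosing. Curves fitted bidirectionally against the DMSO baseline. Overt cytotoxicity checked by SRB staining of parallel cultures.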

[8] = BSK_3C_Proliferation: Cell Proliferation Assessment in the BioMAP Diversity Plus: 3C Assay (AID 2283006); conditions: primary human endothelial cells (HUVEC);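 for AC50: potency may reflect either rise or fall in cell number versus DMSO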
In short: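 Subconfluent HUVEC (3C system) cultured with chemical; relative cell number read at 48 h by sulforhodamine B total-protein staining (0.1% SRB after 10% TCA fixation, 560 nm). Bidirectional fit relative to DMSO.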

[9] = read-out: Interleukin-1 alpha (IL1a), IL1A (gene 3552); assay: BSK_BE3C_IL1a: BioMAP Diversity Plus: BE3C Assay for Interleukin-1 alpha (IL1a) Biomarker Activity (AID 2283016); conditions: primary human bronchial epithelial cells; actives raise or lower the signal
In short: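 Human primary bronchial epithelial cells, 24 h chemical exposure; IL-1a quantified by ELISA, fitted bidirectionally against DMSO. Cytotoxicity assessed in parallel by SRB total-protein staining at the time of measurement.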

[10] = read-out: Monocyte Chemoattractant Protein-1 (MCP1), CCL2 (gene 6347); assay: BSK_3C_MCP1: BioMAP Diversity Plus: 3C Assay for Monocyte Chemoattractant Protein-1 (MCP1) Biomarker Activity (AID 2283017); conditions: primary human endothelial cells (HUVEC); actives raise or lower the signal
In short: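 ELISA read-out of MCP-1 from human umbilical vein endothelial cell cultures harvested 24 h post-dosing. Gain or loss of signal was fitted relative to DMSO.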

[11] = read-out: Monocyte Chemoattractant Protein-1 (MCP1), CCL2 (gene 6347); assay: BSK_4H_MCP1: BioMAP Diversity Plus: 4H Assay for Monocyte Chemoattractant Protein-1 (MCP1) Biomarker Activity (AID 2283018); conditions: primary human endothelial cells (HUVEC); actives raise or lower the signal
In short: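 Human umbilical vein endothelial cells (4H system) exposed to chemicals for 24 h in 96-well format. MCP-1 measured by ELISA; bidirectional fitting against DMSO, with SRB total-protein staining in parallel cultures for cytotoxicity.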

[12] = read-out: Human Leukocyte Antigen - DR isotype (HLADR), HLA-DRA (gene 3122); assay: BSK_3C_HLADR: BioMAP Diversity Plus: 3C Assay for Human Leukocyte Antigen - DR isotype (HLADR) Biomarker Activity (AID 2283019); conditions: primary human endothelial cells (HUVEC); actives raise or lower the signal
In short: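 ELISA readout of surface HLA-DR on human umbilical vein endothelium, taken 24 h after chemical treatment. Gain- and loss-of-signal were both fitted relative to DMSO.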

[13] = read-out: Interleukin-8 (IL8), CXCL8 (gene 3576); assay: BSK_3C_IL8: BioMAP Diversity Plus: 3C Assay for Interleukin-8 (IL8) Biomarker Activity (AID 2283020); conditions: primary human endothelial cells (HUVEC); actives raise or lower the signal
In short: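 Primary human umbilical vein endothelial cells were dosed for 24 h. IL-8 was quantified by ELISA and fitted bidirectionally against DMSO. Cytotoxicity was assessed in parallel cultures by SRB staining at 560 nm.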

[14] = read-out: Monokine induced gamma interferon (MIG), CXCL9 (gene 4283); assay: BSK_3C_MIG: BioMAP Diversity Plus: 3C Assay for Monokine induced gamma interferon (MIG) Biomarker Activity (AID 2283021); conditions: primary human endothelial cells (HUVEC); actives raise or lower the signal
In short: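 HUVEC primary endothelial cultures dosed with chemical; MIG quantified by ELISA at 24 h. Data fitted bidirectionally against DMSO control, with parallel SRB total-protein staining for cytotoxicity.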

[15] = molecular target: human RAR-related Orphan Receptor beta (RORb), RORB (gene 6096) (UniProt Q92753); assay: ATG_RORb_TRANS: Attagene TRANS-FACTORIAL HepG2 Assay for human RAR-related Orphan Receptor beta (RORb) (AID 2283010; active = hit-call score of the fitted dose curve at least 0.9, where 1 is the maximum)
In short: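 HepG2 cells transiently transfected with GAL4-UAS reporter units expressing chimeric NR-Gal4 protein; reporter mRNA measured 24 h after dosing by RT-PCR, 6-FAM labelling and capillary electrophoresis. Gain-of-signal fitted relative to DMSO baseline.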

[16] = molecular target: human RAR-related Orphan Receptor gamma (RORg), RORC (gene 6097) (UniProt P51449); assay: ATG_RORg_TRANS: Attagene TRANS-FACTORIAL HepG2 Assay for human RAR-related Orphan Receptor gamma (RORg) (AID 2283011; active = hit-call score of the fitted dose curve at least 0.9, where 1 is the maximum)
In short: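 First, HepG2 liver cells were transfected with GAL4-UAS-driven reporter constructs and the RORg-Gal4 fusion. Next, they were treated with chemical for 24 h. Finally, reporter mRNA was quantified by RT-PCR and capillary electrophoresis, with upward activity fitted against DMSO.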

Measured: AC50

Sequence of human Peroxisome Proliferator-activated Receptor delta (PPARd), PPARD (gene 5467) (Q03181 whole entry, looked up, the tested form may be a part): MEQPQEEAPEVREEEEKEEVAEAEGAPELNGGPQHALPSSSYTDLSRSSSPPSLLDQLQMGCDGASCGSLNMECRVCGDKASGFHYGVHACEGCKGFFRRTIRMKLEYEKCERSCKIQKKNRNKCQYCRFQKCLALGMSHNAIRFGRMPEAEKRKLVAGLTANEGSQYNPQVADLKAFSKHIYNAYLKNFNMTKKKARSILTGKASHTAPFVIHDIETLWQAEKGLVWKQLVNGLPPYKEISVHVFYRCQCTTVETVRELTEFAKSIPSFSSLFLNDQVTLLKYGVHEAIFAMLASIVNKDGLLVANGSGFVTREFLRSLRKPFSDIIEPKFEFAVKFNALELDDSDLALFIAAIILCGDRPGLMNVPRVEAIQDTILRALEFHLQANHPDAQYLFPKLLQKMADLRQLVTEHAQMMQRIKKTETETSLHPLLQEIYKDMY
Sequence of Peroxisome proliferator-activated receptor gamma (Homo sapiens) (P37231 whole entry, looked up, the tested form may be a part): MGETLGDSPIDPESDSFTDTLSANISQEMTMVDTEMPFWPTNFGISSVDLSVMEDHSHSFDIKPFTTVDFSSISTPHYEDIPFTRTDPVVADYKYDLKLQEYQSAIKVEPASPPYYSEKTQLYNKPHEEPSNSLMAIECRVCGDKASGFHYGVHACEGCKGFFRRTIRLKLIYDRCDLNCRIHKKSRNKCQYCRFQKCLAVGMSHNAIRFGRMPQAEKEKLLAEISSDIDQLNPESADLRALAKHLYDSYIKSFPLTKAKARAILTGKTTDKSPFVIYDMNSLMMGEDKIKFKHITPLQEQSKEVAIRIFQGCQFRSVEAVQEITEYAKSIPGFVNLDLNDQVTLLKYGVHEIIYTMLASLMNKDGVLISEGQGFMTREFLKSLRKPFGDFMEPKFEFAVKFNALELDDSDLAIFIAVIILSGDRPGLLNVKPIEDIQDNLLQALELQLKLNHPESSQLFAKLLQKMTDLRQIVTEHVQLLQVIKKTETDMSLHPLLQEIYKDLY
Sequence of human Retinoid X Receptor beta (RXRb), RXRB (gene 6257) (P28702 whole entry, looked up, the tested form may be a part): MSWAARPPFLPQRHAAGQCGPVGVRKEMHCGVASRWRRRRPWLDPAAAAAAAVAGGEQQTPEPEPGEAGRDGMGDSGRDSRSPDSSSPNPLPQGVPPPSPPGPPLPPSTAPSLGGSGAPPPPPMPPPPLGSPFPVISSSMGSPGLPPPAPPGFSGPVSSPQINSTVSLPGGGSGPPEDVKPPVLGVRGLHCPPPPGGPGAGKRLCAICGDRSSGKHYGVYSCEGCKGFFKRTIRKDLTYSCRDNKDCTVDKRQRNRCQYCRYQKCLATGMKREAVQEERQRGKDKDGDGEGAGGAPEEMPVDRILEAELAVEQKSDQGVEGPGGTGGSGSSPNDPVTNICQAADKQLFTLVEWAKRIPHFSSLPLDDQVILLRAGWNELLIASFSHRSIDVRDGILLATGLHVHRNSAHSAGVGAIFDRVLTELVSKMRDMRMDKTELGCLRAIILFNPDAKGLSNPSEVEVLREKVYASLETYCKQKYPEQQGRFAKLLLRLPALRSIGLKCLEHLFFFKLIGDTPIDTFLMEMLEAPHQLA
Sequence of human RAR-related Orphan Receptor beta (RORb), RORB (gene 6096) (Q92753 whole entry, looked up, the tested form may be a part): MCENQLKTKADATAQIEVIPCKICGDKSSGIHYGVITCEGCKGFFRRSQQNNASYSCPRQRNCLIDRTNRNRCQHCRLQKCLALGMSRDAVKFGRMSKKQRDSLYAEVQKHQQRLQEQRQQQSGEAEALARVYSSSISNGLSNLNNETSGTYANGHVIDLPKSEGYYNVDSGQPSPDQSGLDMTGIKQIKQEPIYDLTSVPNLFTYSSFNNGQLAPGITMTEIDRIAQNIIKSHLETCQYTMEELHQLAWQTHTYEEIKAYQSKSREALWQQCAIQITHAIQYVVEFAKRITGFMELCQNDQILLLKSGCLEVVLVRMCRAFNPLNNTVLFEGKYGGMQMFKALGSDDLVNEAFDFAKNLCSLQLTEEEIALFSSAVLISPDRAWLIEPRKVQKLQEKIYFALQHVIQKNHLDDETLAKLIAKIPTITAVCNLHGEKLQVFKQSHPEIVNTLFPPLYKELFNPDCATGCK
Sequence of human Thyroid Receptor alpha (THRa1), THRA (gene 7067) (P10827 whole entry, looked up, the tested form may be a part): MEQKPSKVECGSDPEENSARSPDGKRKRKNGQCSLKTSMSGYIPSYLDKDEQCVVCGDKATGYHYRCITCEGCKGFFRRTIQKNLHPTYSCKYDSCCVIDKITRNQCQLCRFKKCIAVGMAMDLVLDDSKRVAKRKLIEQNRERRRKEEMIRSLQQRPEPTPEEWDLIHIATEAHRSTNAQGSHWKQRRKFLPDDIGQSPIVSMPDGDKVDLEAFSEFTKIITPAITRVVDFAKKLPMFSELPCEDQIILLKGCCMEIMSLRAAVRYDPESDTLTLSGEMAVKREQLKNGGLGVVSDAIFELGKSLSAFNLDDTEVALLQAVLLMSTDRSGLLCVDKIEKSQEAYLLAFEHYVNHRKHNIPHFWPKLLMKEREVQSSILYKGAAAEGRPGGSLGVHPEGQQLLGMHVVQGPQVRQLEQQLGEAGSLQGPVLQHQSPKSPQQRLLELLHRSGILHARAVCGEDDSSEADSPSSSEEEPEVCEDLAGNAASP
Sequence of Nuclear receptor subfamily 1 group I member 2 (Homo sapiens) (O75469 whole entry, looked up, the tested form may be a part): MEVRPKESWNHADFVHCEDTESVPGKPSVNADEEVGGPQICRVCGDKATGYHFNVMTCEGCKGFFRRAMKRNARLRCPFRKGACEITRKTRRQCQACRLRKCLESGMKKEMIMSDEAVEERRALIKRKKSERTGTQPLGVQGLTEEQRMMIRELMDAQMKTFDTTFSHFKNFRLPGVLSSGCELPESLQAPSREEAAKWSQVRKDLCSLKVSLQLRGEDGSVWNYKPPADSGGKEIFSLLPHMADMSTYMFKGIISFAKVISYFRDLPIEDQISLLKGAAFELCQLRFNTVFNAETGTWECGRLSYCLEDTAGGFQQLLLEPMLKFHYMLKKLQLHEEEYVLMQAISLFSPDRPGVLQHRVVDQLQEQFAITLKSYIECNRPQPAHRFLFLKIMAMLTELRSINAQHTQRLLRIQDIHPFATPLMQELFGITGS
Sequence of human RAR-related Orphan Receptor gamma (RORg), RORC (gene 6097) (P51449 whole entry, looked up, the tested form may be a part): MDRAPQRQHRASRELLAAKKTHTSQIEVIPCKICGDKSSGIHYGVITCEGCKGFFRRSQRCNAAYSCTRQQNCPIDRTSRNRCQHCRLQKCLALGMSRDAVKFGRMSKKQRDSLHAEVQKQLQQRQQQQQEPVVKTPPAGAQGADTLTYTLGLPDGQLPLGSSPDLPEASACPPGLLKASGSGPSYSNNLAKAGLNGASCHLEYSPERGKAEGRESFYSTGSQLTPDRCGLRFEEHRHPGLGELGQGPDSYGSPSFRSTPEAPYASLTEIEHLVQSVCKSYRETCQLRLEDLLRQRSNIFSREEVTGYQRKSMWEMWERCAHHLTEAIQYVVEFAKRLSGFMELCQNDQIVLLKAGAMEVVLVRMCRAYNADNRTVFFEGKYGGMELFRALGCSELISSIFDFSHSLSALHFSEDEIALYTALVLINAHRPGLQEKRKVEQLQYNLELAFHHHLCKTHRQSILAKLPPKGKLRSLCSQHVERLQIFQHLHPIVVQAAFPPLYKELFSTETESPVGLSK
Sequence of Retinoic acid receptor RXR-alpha (Homo sapiens) (P19793 whole entry, looked up, the tested form may be a part): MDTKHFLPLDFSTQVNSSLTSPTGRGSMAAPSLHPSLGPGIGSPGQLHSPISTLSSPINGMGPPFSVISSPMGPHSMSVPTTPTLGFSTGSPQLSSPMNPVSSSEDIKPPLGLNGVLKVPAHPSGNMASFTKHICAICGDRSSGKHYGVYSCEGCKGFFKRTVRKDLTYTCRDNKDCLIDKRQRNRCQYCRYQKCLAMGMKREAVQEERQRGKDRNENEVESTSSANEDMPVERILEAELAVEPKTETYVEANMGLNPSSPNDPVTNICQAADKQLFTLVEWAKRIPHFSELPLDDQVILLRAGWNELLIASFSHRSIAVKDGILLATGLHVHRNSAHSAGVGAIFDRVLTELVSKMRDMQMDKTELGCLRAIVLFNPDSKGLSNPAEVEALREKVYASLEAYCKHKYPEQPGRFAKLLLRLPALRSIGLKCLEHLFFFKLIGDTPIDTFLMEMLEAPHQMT

CCOc1ccccc1OCC
inactive: [1] | [2] | [3] | [4] | [5] | [6]

Cc1cc(C2(c3cc(C)c(O)cc3C)OS(=O)(=O)c3ccccc32)c(C)cc1O
active: [3] 32.7 µM
not listed: [1] | [6] | [15] | [16]
inactive: all other assays above

CC1(C)[C@H](C(=O)OCc2cccc(Oc3ccccc3)c2)[C@@H]1C=C(Cl)Cl
inactive: [1] | [3] | [6]

OCCCCCO
inactive: [1] | [2] | [3] | [6]

CC(=O)/C=C/C1=C(C)CCCC1(C)C
active: [2] 21.1 µM | [3] 2.3 µM | [5] 80 µM
not listed: [1] | [15] | [16]
inactive: all other assays above

CN(CCOc1ccc(CC2SC(=O)NC2=O)cc1)c1ccccn1 (stereo not drawn)
inactive: [7] | [5] | [6] | [13] | [14]
active: [8] 7.9 µM | [3] 5.11 µM | [9] 3.97 µM | [10] 113 nM | [11] 3.97 µM | [12] 9.42 µM

CC[Si](OC(C)=O)(OC(C)=O)OC(C)=O
active: [3] 7.32 µM
not listed: [1] | [4] | [5] | [6]
inactive: all other assays above

CC(=O)O[C@]1(C(C)=O)CC[C@H]2[C@@H]3C[C@H](C)C4=CC(=O)CC[C@]4(C)[C@H]3CC[C@@]21C
active: [2] 21.9 µM | [4] 2.91 µM | [5] 2.34 µM | [12] 10 µM
not listed: [1] | [6] | [15] | [16]
inactive: all other assays above

CC(=O)C(C)=O
inactive: [1] | [3] | [4]

COC(C(=O)O)c1ccccc1 (stereo not drawn)
active: [6] 62.9 µM
inactive: [1] | [2] | [3]

OCCN1CCNCC1
inactive: [1] | [15]

COC(=O)OC
inactive: [1] | [3] | [16] | [5]

CC(CC(C)(C)C)CC(C)(C)CC(C)(C)C (stereo not drawn)
inactive: [1] | [2] | [15] | [16] | [4] | [5] | [6]
